Among all 2,300 compounds or so, about 1,400 (61%) were called active. Inconclusive results (about 29%) are left out. The call rests on the fitted dose curve; in most records, active means well fitted inhibition curve with a large enough effect; inconclusive means small, poorly fitted or top-dose-only effect, or effect the other way; inactive means no such curve, though single readings can be large or run the other way. So high a share suggests a set chosen from earlier hits. This is one part of the list.
Assay: Confirmation screen for delayed death inhibitors of the malarial parasite plastid, 96 hour incubation; further: nearly all actives have a fitted effect of over 60% in size
Conditions: P. falciparum luciferase growth in erythrocytes; series mostly up to 28.7 µM
Excerpt: The goal of this screen is to discover new antimalarial compounds that act by inhibiting the development of the apicoplast in the malarial parasite Plasmodium falciparum. The biochemical processes that make this organelle essential for erythrocytic stage parasites are not well understood. However, antibiotics, such as azithromycin and tetracycline, which target the apicoplast translational machinery, have a potent antimalarial effect. […] We have developed a cell-based assay that measures parasite growth based on the expression of an integrated copy of a firefly luciferase reporter. To detect small molecules that cause this "delayed death phenotype, erythrocytes infected with the luciferase-expressing parasites were incubated with compounds for either one or two generations, corresponding to 48 and 96 hours, respectively. Compounds that inhibit parasite growth in the second generation, but not the first, should be enriched in antimalarials that target the apicoplast. Growth inhibition is detected by a decrease in luciferase activity. MLPCN Grant: R21 NS059500 Assay Provider: David Fidock and Eric Ekland, Columbia University Keywords: NIH Roadmap, MLPCN, MLI, MLSMR, qHTS, NCGC, qHTS, malaria, luciferase, viability
Four microliters of culture medium (RPMI 1640 with 0.5% w/v Albumax (GIBCO), 24 mM sodium bicarbonate and 10 ug/mL gentamycin) were dispensed by a Multi-drop Combi into white solid 1536-well plates (Grenier) and 23 nL compound was added by a pin tool. Four microliters of infected erythrocytes (2% hematocrit, 0.1% parasitemia final concentration) in culture medium were dispensed and the plates incubated for 96 hours at 37 C in 5% CO2. Two microliters of luciferase detection reagent was added and luminescence was detected by a ViewLux (PerkinElmer) reader
Potency means the concentration at half of the fitted maximal effect.

SMILES | Potency
COc1ccc(NC(=O)CSc2ccc(-c3ccco3)nn2)c(OC)c1 | 11.2 µM (active)
Cc1cc(C)c2[nH]c(C(=O)N3CCC(n4nccc4NC(=O)C4CC4)CC3)c(C)c2c1 | 7.94 µM (active)
O=C(CSc1nc2ccccc2c(=O)[nH]1)Nc1cccc([N+](=O)[O-])c1 | 14.1 µM (active)
Cc1cccc(NC(=O)c2cn(-c3ccccc3)nc2-c2ccccc2)c1 | 14.1 µM (active)
CC(=O)Nc1cccc(C(=O)/C=C/c2ccc(C)cc2)c1 | 15.8 µM (active)
CC/C(=N\OC(=O)c1ccc(OC(C)C)cc1)c1ccc(C)cc1 | 11.2 µM (active)
COc1ccc(OC)c(-c2nc(C(=O)NC3CCN(Cc4ccccc4)CC3)cc3c2[nH]c2ccccc23)c1 | 4.47 µM (active)
CC(SC#N)C(=O)C12CC3CC(CC(C3)C1)C2 (centres undefined) | 12.6 µM (active)
COc1cc(CN2CCN(S(=O)(=O)c3ccccc3)CC2)cc(OC)c1OC | 2.24 µM (active)
COc1cccc(/C=C2\SC(N3CCCC(C)C3)=NC2=O)c1OC (centres undefined) | 11.2 µM (active)
COc1ccc(C(=O)/C=C/c2ccc(OC)c(O)c2)c(F)c1 | 11.2 µM (active)
CCN1C(=O)c2ccccc2Sc2ccc(C(=O)NCCCN3CCCCC3)cc21 | 10 µM (active)
COc1cc2c(cc1OC)CN(C(=O)COc1ccccc1[N+](=O)[O-])CC2 | 14.1 µM (active)
COc1cccc(Nc2ccc(N3CCCCC3)cc2)c1OC | 0.355 µM (active)
ClC(/C=N/n1cnnc1)=C/c1ccccc1 | 10 µM (active)
COc1ccc(CC(=O)NCC2CCCN(Cc3ccc(F)c(OC)c3)C2)cc1 (centres undefined) | 7.08 µM (active)
Cc1cc(C)cc(NC(=O)c2ccc(CN3CCc4ccccc4C3)cc2)c1 | 11.2 µM (active)
Cc1nc(SC(C)C(=O)NCC2CCCO2)c2cc(-c3ccccc3)sc2n1 (centres undefined) | 11.2 µM (active)
C=C1c2c(Cl)ccc(O)c2C(O)=C2C(=O)[C@@]3(O)C(O)=C(C(N)=O)C(=O)[C@@H](N(C)C)[C@@H]3[C@@H](O)[C@H]12 | 2 µM (active)
CCOC(=O)c1cnc2ccccc2c1NCCc1ccc(OC)c(OC)c1 | 5.01 µM (active)
Cc1c(O)ccc(C(=O)CN2CCN(Cc3ccc4c(c3)OCO4)CC2)c1O | 5.01 µM (active)
C[C@H](NC(=O)c1nc[nH]c1C(=O)N[C@H](C)c1ccccc1)C(=O)OCc1ccccc1 | inactive
C=CCNC(=O)c1onc(CSc2ccc(C(C)C)cc2)c1C(=O)O | inactive

SMILES | Potency
O=C(c1ccc(Cl)cc1)C(CN1CCCC1)c1ccccc1 (centres undefined) | 7.08 µM (active)
Cn1nccc1C(=O)N1CCc2c([nH]c3ccccc23)C1c1ccc(F)cc1 (centres undefined) | 6.31 µM (active)
CCc1ccccc1Nc1nc(N)nc(COC(=O)CCNS(=O)(=O)c2ccccc2)n1 | 12.6 µM (active)
CCOc1ccccc1C1N=C(c2ccc(OC)cc2)CC(c2ccccc2O)N1 (centres undefined) | 12.6 µM (active)
CCOC(=O)C(=Cc1ccc(Br)cc1)C(=O)OCC | 7.94 µM (active)
COc1cccc(CNC(=O)c2cc3oc4ccccc4c3n2C)c1OC | inactive
Cn1nc(CC(=O)Nc2ncc(Br)s2)c2ccccc2c1=O | 7.94 µM (active)
COc1ccc2[nH]cc(CCCN3C(=O)c4ccccc4C3=O)c2c1 | inactive
O=C1CS/C(=N/N=C\c2ccn[nH]2)N1 | 10 µM (active)
O=C(/C=C/c1ccccc1O)c1ccco1 | inactive
CC(C)(C)C(=O)NNC(=O)c1cc(C(C)(C)C)nn1Cc1ccccc1 | 14.1 µM (active)
CCOC(=O)C1CCCN(C(=O)c2cc3cc4ccc(OC)cc4nc3o2)C1 (centres undefined) | 7.94 µM (active)
CN1CCN(C(=O)c2cc(COc3c(F)cccc3F)on2)CC1c1ccccc1 (centres undefined) | inactive
Cc1cc(=O)n2nc(N3CCCC(C(=O)NCc4ccc(Cl)cc4)C3)sc2n1 (centres undefined) | 11.2 µM (active)
Cc1cccc(C2Nc3ccccc3C(=O)N2c2ccccc2)n1 (centres undefined) | inactive
O=C(Nn1c(-c2ccccc2)nc2ccccc2c1=O)c1ccco1 | inactive
CCc1noc(C)c1C(=O)N1CCC(CCC(=O)Nc2cccc(C)c2)CC1 | 6.31 µM (active)
COc1ccc(CNCc2ccc3ccccc3c2)c(OC)c1 | 11.2 µM (active)
COc1ccc(C2(CCN)CC(C)N(C)CC2C)cc1 (centres undefined) | 15.8 µM (active)
CN1C(=O)c2ccccc2N(C)C1c1cccc(O)c1 (centres undefined) | 15.8 µM (active)
CC(C)N1CCC(N2CCN(Cc3ccc(-c4ccc(Cl)cc4)o3)CC2CCO)CC1 (centres undefined) | 5.01 µM (active)
O=C(NC1CCCC1)c1ccc([N+](=O)[O-])s1 | 10 µM (active)
COc1cc(O)cc(O)c1C(=O)/C=C/c1ccccc1 | 11.2 µM (active)

SMILES | Potency
Cc1ccc(NS(=O)(=O)c2ccc(-c3cnc(C4CC4)o3)cc2)c(C)c1 | 7.08 µM (active)
N#Cc1cccc(NC(=O)Cn2c3[n+](c4ccc(C(F)(F)F)cc42)CCCCC3)c1 | 0.251 µM (active)
CC(=O)N1CCc2cc(S(=O)(=O)N3CC(C)CC(C)C3)ccc21 (centres undefined) | 8.91 µM (active)
Cc1nn(Cc2ccccc2Cl)c(C)c1C(=O)Nc1nnc(C2CC2)s1 | 11.2 µM (active)
O=C(CNC(=O)c1cccc(F)c1)N/N=C/c1ccc([N+](=O)[O-])s1 | inactive
Fc1ccc2nc(Nc3nc4c(F)cc(F)cc4s3)sc2c1 | 10 µM (active)
N#Cc1c(SCC(=O)Nc2ccc(C(F)(F)F)cc2)sc2c(O)cc(=O)[nH]c12 | 0.0891 µM (active)
Cc1onc(-c2c(F)cccc2Cl)c1-c1nnc(-c2ccc(C(F)(F)F)cc2)o1 | 6.31 µM (active)
Cc1cccc(-n2ccc(=O)c(C(=O)Nc3ccc(S(=O)(=O)N4CCOCC4)cc3)n2)c1 | 5.01 µM (active)
Cn1nnnc1Sc1ncnc2scc(-c3cccc(S(C)(=O)=O)c3)c12 | 12.6 µM (active)
CC(C)(C)OC(=O)NCCCCCNC(=O)c1[nH]cnc1C(=O)Nc1nccs1 | 7.08 µM (active)
COc1cccc2sc(Nc3nnc(-c4ccccc4Cl)o3)nc12 | inactive
CC(C)(C)c1cc(NC(=O)CCl)n(-c2ccccc2)n1 | 8.91 µM (active)
O=C(Nc1ccc2[nH]ncc2c1)c1ccc(F)cc1 | inactive
CCOC(=O)c1c[nH]c2cc(OCC(C)C)c(OCC(C)C)cc2c1=O | 0.178 µM (active)
COc1ccccc1CNC(=O)CCCn1nc(C)c2c(C)n(-c3ccccc3)nc2c1=O | 12.6 µM (active)
Cc1cccc2cc3c(nc12)SC(=NCC1CCCO1)N(Cc1ccco1)C3 (centres undefined) | 2 µM (active)
Cc1ccc(/C=C/C(=O)NC(C)c2ccccc2)cc1 (centres undefined) | 11.2 µM (active)
COc1cccc(CN2CCN(c3nc4nonc4nc3N3CCCCC3)CC2=O)c1 | 1.78 µM (active)
CC(C)C(=O)N1CCN(c2ccc(NC(=O)c3ccc([N+](=O)[O-])o3)cc2)CC1 | 4.47 µM (active)
COc1ccccc1OCC(=O)Nc1ccc(S(=O)(=O)N2CCCCCC2)cc1 | 12.6 µM (active)
O=C(C[n+]1ccccc1)Nc1ccc(Cl)c([N+](=O)[O-])c1 | 7.08 µM (active)
COc1cc2c(cc1NC(=O)c1ccc(C(C)(C)C)cc1)CCCC2 | 12.6 µM (active)

SMILES | Potency
O=C(CSc1nc2ccccc2c(=O)n1Cc1ccc(C(=O)NC2CC2)cc1)NCc1ccco1 | 7.08 µM (active)
O=C(CN(c1ccc2c(c1)OCCO2)S(=O)(=O)c1ccccc1)NCc1ccc(Cl)cc1 | 12.6 µM (active)
CCN(C(=O)c1cc2c(=O)n3ccccc3nc2n1CCCOC)C1CCCCC1 | 10 µM (active)
Cc1cc(C)nc(SCC(=O)c2ccc(C)c(C)c2)n1 | 12.6 µM (active)
Cc1ccc(OCC(=O)Nn2cnnc2)c(Br)c1 | inactive
CC(=O)c1ccc(N/N=C(/C(N)=O)C2=NC(C)(C)Cc3ccccc32)cc1 | 6.31 µM (active)
CCN(CC)c1ccc(/C=C/c2cccc[n+]2C)c(OC)c1 | 0.141 µM (active)
Cc1ccc(Nc2cc(C)c3ccc(O)cc3n2)cc1C | 0.126 µM (active)
O=C(O)c1ccccc1Nc1ccc([N+](=O)[O-])cc1 | inactive
CCCc1cc(=O)n2nc(N3CCC(C(=O)NCc4ccc(C)o4)CC3)sc2n1 | 8.91 µM (active)
CCc1nnc(NC(=O)CSc2ncnc3c2cnn3-c2ccc(OC)cc2)s1 | 12.6 µM (active)
Cc1nn(C(C)C(=O)NCCCc2ccccc2)c(=O)c2nn(-c3ccccc3)c(C)c12 (centres undefined) | 12.6 µM (active)
COc1cccc(C(=O)NC2CC(C)(C)Cc3c2cnn3-c2cccc(F)c2)c1OC (centres undefined) | 12.6 µM (active)
COc1cc(C(=O)Nc2ccc(Nc3ccccc3)cc2)cc(OC)c1OC | 5.01 µM (active)
CC[C@]1([C@H]2O[C@@H]([C@@H]3O[C@](O)(CO)[C@@H](C)C[C@H]3C)C[C@H]2C)CC[C@@H]([C@]2(C)CC[C@@]3(C[C@@H](O)[C@@H](C)[C@@H]([C@H](C)[C@H](OC)[C@H](C)C(=O)O)O3)O2)O1 | 0.112 µM (active)
Clc1ccc(-c2c[n+](Cc3ccc(Cl)cc3Cl)c3n2CCCCC3)cc1 | 0.0794 µM (active)
O=C(Nc1ccc(N2CCN(C(=O)c3ccco3)CC2)cc1)c1ccc(F)cc1 | 3.98 µM (active)
CCOC(=O)CNC(c1ccccc1)c1cc(Br)ccc1NC(=O)CCN1CCOCC1 (centres undefined) | 11.2 µM (active)
N#C/C(=C\C=C\c1ccccc1[N+](=O)[O-])C(=O)NC1CCCCC1 | 5.01 µM (active)
Cc1cc(C)n2nc(C(=O)N/N=C/c3c4ccccc4cc4ccccc34)nc2n1 | 4.47 µM (active)

— PubChem BioAssay AID504848 (National Center for Advancing Translational Sciences (NCATS), 2011)
